From PubChem
Shown are actives, neighbours in structure and some others; about 5.5% of the full set was active somewhere.
MBNL1 CUG block – blocks human MBNL1 binding to CUG repeat RNA | TR-FRET MBNL1-His/biotin-(CUG)12 binding, 665/545 ratio | Potency, µM (series often up to 57.5 µM), most hits filed as inhibitors | hit rate 0.036% among 280,000 | AID 2675; active = well fitted inhibition curve with a large enough effect in the signal ratio, with a control signal flat, not every such curve was filed as active; inconclusive = small, poorly fitted or top-dose-only effect, or effect the other way, or a change in a side signal; inactive = no such curve, though single readings can be large or run the other way; the % refers to the signal ratio
Target sequence (Q9NR56 whole entry, looked up): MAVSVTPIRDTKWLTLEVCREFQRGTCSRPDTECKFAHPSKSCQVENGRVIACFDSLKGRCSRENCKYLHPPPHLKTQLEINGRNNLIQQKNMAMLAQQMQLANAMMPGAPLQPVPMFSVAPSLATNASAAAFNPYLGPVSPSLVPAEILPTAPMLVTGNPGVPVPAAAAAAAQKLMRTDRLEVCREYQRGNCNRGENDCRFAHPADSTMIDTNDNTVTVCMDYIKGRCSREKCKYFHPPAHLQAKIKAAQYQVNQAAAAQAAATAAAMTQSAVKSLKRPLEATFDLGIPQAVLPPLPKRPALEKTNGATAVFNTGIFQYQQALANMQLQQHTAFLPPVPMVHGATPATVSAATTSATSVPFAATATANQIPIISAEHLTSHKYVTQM
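Compounds (final 92 nM to 58 uM) are added to His-tagged MBNL1 and biotin-(CUG)12, then terbium anti-His antibody and streptavidin-XL665 (5 nM final). After 60 min at room temperature, the 665/545 nm ratio is read.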
RORg inh – inhibitors of mouse ROR gamma transcriptional activity; Potency, µM (doses to about 53.6 µM), actives largely listed as inhibitors; AID 2551; P51450; hit rate 5.4% among 310,000; Drosophila S2 Gal4-RORgamma UAS-luciferase reporter, 20 h; note: nearly all actives have a fitted effect of over 60% in size
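Compounds are pin-transferred onto Drosophila Schneider cells expressing a copper-inducible Gal4–ROR gamma transactivation domain fusion. After 1 hr, copper sulfate is added to 700 uM final; luciferase is read 20 hr later.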
CBFb RUNX1 block – inhibitors of human CBF-beta and RUNX1 interaction; 230,000 tested, under 10 active; AlphaScreen CBFb-His/RUNX1-biotin binding, biochemical; Potency, µM (series often up to 59.8 µM), actives largely listed as inhibitors
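Inhibition was taken as any reduction in AlphaScreen signal from the CBF-beta–RUNX1 pair (His and biotin tags, 30 nM each), measured after compound (15 min) and bead (90 min) incubations at room temperature.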
Gal4-VP16 FLuc – counter-screen for ROR gamma inhibitors: Gal4-VP16 reporter | Drosophila S2 Gal4-VP16 UAS-luciferase, luminescence, 20 h | Potency, µM (series often up to 53.6 µM), hits mostly inhibitors | hit rate 3.5% among 310,000;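 note: Gal4-VP16 expression switched on by copper sulfate through the metallothionein promoter; nearly all actives have a fitted effect of over 50% in size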
CtBP-E1A blk – CtBP/E1A binding inhibition | AlphaScreen GST-E1A/His-CtBP binding, 1536-well; stronger effect = lower value | activity change, % (concentration not given with the values) | hit rate 0.49% among 340,000 | AID 651724; in the data active = activity change below about -65%; inconclusive = mostly about -30% to -63%
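GST-E1A and His-tagged CtBP (125 nM each as 5X stock) were preincubated with pin-transferred compound for 2 h at 37 °C in the dark, then glutathione donor and nickel acceptor beads were added for 1 h before AlphaScreen reading.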
Six1-Eya2 inh – inhibitors of human Six1/Eya2 interaction. Q15475+O00167. AlphaScreen GST-Six1/His-Eya2 binding, biochemical; stronger effect = lower value. activity change, % (no concentration beside the values). hit rate 0.56% among 360,000; in the data active = activity change below about -65%; inconclusive = mostly about -30% to -63%
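Compounds are tested against tagged Six1 and Eya2 proteins bridged by glutathione donor and nickel acceptor beads; after a one-hour incubation at 37 °C without light, AlphaScreen emission is recorded.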
Large screens that a line does not name were inactive; ! = repeats disagree. Unless noted, calls come from the whole dose curve; as a rule, active = well fitted curve in the direction sought with a large enough effect; inconclusive = small, poorly fitted or top-dose-only effect, or another doubt; inactive = no such curve, though single readings can be large; an effect the other way counts as inactive or inconclusive.

COc1ccc2c(c1)-c1c(ssc1=S)C(C)(C)N2C(=O)CSC1=NCCS1	MBNL1 CUG block inconclusive, RORg inh inconclusive, CtBP-E1A blk inconclusive, Six1-Eya2 inh inconclusive (no result: CBFb RUNX1 block)
Cc1ccc2c(Cl)cc(Cl)c(OCC(=O)Nc3ccc(C)c(S(=O)(=O)N(C)C)c3)c2n1	RORg inh 7.08µM, Gal4-VP16 FLuc 7.08µM (no result: CtBP-E1A blk, Six1-Eya2 inh)
COc1cc2c(cc1NCc1ccccn1)oc1ccccc12	none
Cc1ccc(C(=O)NCc2nc3ccccc3[nH]2)o1	none (no result: CBFb RUNX1 block)
Cc1ccc2ccc(C#N)cc2c1O	none (no result: MBNL1 CUG block, RORg inh, CBFb RUNX1 block, Gal4-VP16 FLuc)
Cc1ccc(/C=C2\SC(=S)N(CC(=O)Nc3cccnc3)C2=O)cc1	CBFb RUNX1 block inconclusive
Cc1cc(C(=O)N/N=C\c2ccc(COc3ccc([N+](=O)[O-])cc3)o2)ccc1[N+](=O)[O-]	RORg inh 11µM, Gal4-VP16 FLuc inconclusive
O=C(CN1CSCC1=O)N1CCN(S(=O)(=O)c2cccc(F)c2)CC1	none (no result: MBNL1 CUG block, RORg inh, CBFb RUNX1 block, Gal4-VP16 FLuc)
Cc1[nH]c2ccccc2c1/C=N/NC(=S)NCc1ccccc1	RORg inh 11.2µM, CBFb RUNX1 block inconclusive, Gal4-VP16 FLuc inconclusive (no result: CtBP-E1A blk)
COc1ccccc1NC(=S)Nc1ccccn1	RORg inh 1.58µM, Gal4-VP16 FLuc 3.55µM
COc1ccc(-c2cc(C)no2)cc1S(=O)(=O)N1CCOc2ccc(C)cc21	none (no result: CBFb RUNX1 block)
C=C1C(=O)OC2C1CC/C(C)=C/CCC1(C)OC21 (configuration not stated)	RORg inh 4.5µM, Gal4-VP16 FLuc 4µM (no result: MBNL1 CUG block, CBFb RUNX1 block, CtBP-E1A blk, Six1-Eya2 inh)
O=C(CSc1nc2ccccc2[nH]1)c1ccc(Cl)s1	Gal4-VP16 FLuc inconclusive
CN1C(=O)/C(=C\c2ccc(N(C)C)cc2)OC1=S	none (no result: CBFb RUNX1 block)
Cc1ccccc1C(=O)NC1CCN(C(=O)N(c2ccccc2)c2ccccc2)CC1	RORg inh 11µM
Cc1cccc(NC(=O)c2ccc([N+](=O)[O-])o2)n1	MBNL1 CUG block inconclusive, RORg inh 11.2µM, Gal4-VP16 FLuc inconclusive
O=C(CNC(=O)c1ccccc1F)c1ccccc1	RORg inh 11µM, Gal4-VP16 FLuc inconclusive (no result: CBFb RUNX1 block)
C/C(=N\Nc1nc2ccccc2[nH]1)c1ccc(Cl)s1	RORg inh 2.24µM, Gal4-VP16 FLuc 2.82µM
CCN=c1scc(-c2ccc(F)cc2)n1/N=C/c1ccccn1	RORg inh 17.8µM, CBFb RUNX1 block inconclusive, Six1-Eya2 inh inconclusive
CCCCn1c(NCCO)nc2ccccc21	none
CCCCCn1c(=O)c2ccccc2n2c(=S)[nH]nc12	RORg inh 7.08µM, Gal4-VP16 FLuc inconclusive (no result: CBFb RUNX1 block, CtBP-E1A blk)
O=C(/C=C/c1ccc(I)cc1)c1ccc(B(O)O)cc1	RORg inh inconclusive (no result: MBNL1 CUG block, CBFb RUNX1 block, CtBP-E1A blk, Six1-Eya2 inh)
Cc1nc(SCC(=O)NCC2CCCO2)c2c3c(sc2n1)CCCC3 (configuration not stated)	RORg inh 3.5µM, Gal4-VP16 FLuc 13µM (no result: CBFb RUNX1 block)
S=C(NCc1cccs1)Nc1ccc(Br)cc1Cl	RORg inh inconclusive
O=C(c1ccncc1)N1N=C(C2CC2)CC1(O)C(F)(F)F (configuration not stated)	RORg inh 11µM
CC1=NNC(=O)/C1=C\c1cn(-c2ccccc2)nc1-c1ccc(F)cc1	RORg inh 4.47µM, Gal4-VP16 FLuc 5.01µM
COc1ccccc1C(=O)NCC(=O)NC(C)CCc1ccccc1 (configuration not stated)	MBNL1 CUG block inconclusive, RORg inh 6.3µM, Gal4-VP16 FLuc 14µM (no result: CBFb RUNX1 block)
Cc1nc2ccccn2c1C(=O)/C=C/c1cccc([N+](=O)[O-])c1	none
Cc1cccc(C)c1NC(=O)CN1CCN(C(=O)c2cc(C3CC3)nn2-c2ccccc2)CC1	none (no result: MBNL1 CUG block, RORg inh, CBFb RUNX1 block, Gal4-VP16 FLuc)
NC(=O)NNC(=S)Nc1cccc2ccccc12	none
CC1=NNC(=O)/C1=C\c1cn(-c2ccccc2)nc1-c1cccs1	RORg inh inconclusive, Gal4-VP16 FLuc 4.47µM (no result: CtBP-E1A blk)
O=C1C=C(O)c2cccc3cccc1c23	none (no result: CBFb RUNX1 block)
